Laboratory results as given in PubChem BioAssay AID1159580 (chemical genetic matrix, 2015).
Hit rate of the full screen: of about 5,500 compounds, about 2,000 (36%) were called active. Another 18% or so got no clear call; they are omitted. Rule as the data show it: active = normalized growth mostly below about 0.91 (no sharp cut-off); inconclusive = no clear call, values can overlap the other calls; inactive = mostly above about 0.92. This is one part of the list.

Assay: chemical genetic growth profiling, strain panel (AID 1159580);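 also: tested at 20 µM; growth read once vehicle control cultures reached saturation at 30 °C; 1 = growth at the plate median or of vehicle wells; lower values mean less growth of the strain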
Conditions: S. cerevisiae deletion strains, growth OD
[1] = locus YAL013W, strain DEP1, stronger effect = lower value
[2] = locus YBR229C, strain ROT2, stronger effect = lower value
[3] = locus YCL061C, strain MRC1, stronger effect = lower value
[4] = locus YDL101C, strain DUN1, stronger effect = lower value
[5] = locus YDR150W, strain NUM1, stronger effect = lower value
[6] = locus YEL061C, strain CIN8, stronger effect = lower value
[7] = locus YGR078C, strain PAC10, stronger effect = lower value
[8] = locus YHR030C, strain SLT2, stronger effect = lower value
[9] = locus YHR087W, strain rtc3, stronger effect = lower value
[10] = locus YJR043C, strain POL32, stronger effect = lower value
[11] = locus YJR075W, strain HOC1, stronger effect = lower value
[12] = locus YLR039C, strain RIC1, stronger effect = lower value
[13] = locus YLR058C, strain SHM2 (second series), stronger effect = lower value
[14] = locus YLR085C, strain ARP6, stronger effect = lower value
[15] = locus YLR262C, strain YPT6, stronger effect = lower value
[16] = locus YML094W, strain GIM5, stronger effect = lower value
[17] = locus YMR219W, strain ESC1, stronger effect = lower value
[18] = locus YMR263W, strain SAP30, stronger effect = lower value
[19] = locus YNL153C, strain GIM3, stronger effect = lower value
[20] = locus YNL298W, strain CLA4 (second series), stronger effect = lower value
[21] = locus YNL322C, strain KRE1, stronger effect = lower value
[22] = locus YNR030W, strain Alg12, stronger effect = lower value
[23] = locus YOL006C, strain TOP1, stronger effect = lower value
[24] = locus YPL055C, strain LGE1, stronger effect = lower value
[25] = locus YPL241C, strain CIN2, stronger effect = lower value
[26] = locus YPR135W, strain CTF4, stronger effect = lower value

Measured: normalized growth

O=S(=O)(NCC1CC1)c1ccc(F)c(Cl)c1
inactive: [1] 1 | [2] 1 | [3] 0.999 | [4] 0.994 | locus YDL134C, strain PPH21, stronger effect = lower value 1.01 | [5] 0.945 | [6] 1 | [7] 1 | [8] 0.969 | [9] 1.02 | [10] 0.997 | [11] 1.01 | [12] 1.06 | [13] 1 | [14] 1 | [15] 1 | [16] 1.01 | [17] 1 | [18] 1 | [19] 1 | [20] 1.03 | [21] 0.995 | [22] 0.996 | [23] 1.05 | [24] 1.02 | [25] 0.99 | [26] 1.02

O=S(=O)(NCc1ccc2c(c1)OCO2)c1ccc(F)c(Cl)c1
active: [12] 0.757 | [15] 0.683
inactive: [1] 0.98 | [2] 0.94 | [3] 0.977 | [4] 0.925 | [5] 0.913 | [6] 0.965 | [7] 0.96 | [8] 0.779 | [9] 0.948 | [10] 0.968 | [11] 0.937 | [13] 0.951 | [14] 0.991 | [16] 1 | [17] 0.962 | [18] 0.965 | locus YNL128W, strain TEP1, stronger effect = lower value 0.957 | [19] 0.971 | [20] 0.943 | [21] 0.967 | [22] 0.954 | [23] 0.843 | [24] 0.995 | [25] 0.998 | [26] 0.784
